# Assay results from PubChem BioAssay (EPA / NIEHS).
# Calls of active or inactive are those of the source. Rule for the calls: active = hit-call score of the fitted dose curve at least 0.9, where 1 is the maximum; inactive = score below 0.9.
# What was measured:
# [1] = APR_HepG2_CellCycleArrest_24hr: Apredica 24-hour HepG2 Assay for Cell Cycle Arrest (AID 2282905); details: imaging, actives raise or lower the signal;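 note: cell cycle arrest scored as ratio of 2N to 4N nuclear DNA content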
# Outline: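 Compounds (0.39 to 200 uM, final DMSO 0.5% v/v) are applied to HepG2 cells for 24 hours; cells are then fixed, permeabilized and nuclei labeled with Hoechst 33342. Automated imaging measures DNA content, and activity is fitted in both directions against DMSO.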
# [2] = APR_HepG2_NuclearSize_24hr: Apredica 24-hour HepG2 Assay for Nuclear Size (AID 2282907); details: high-content imaging, actives raise or lower the signal
# Outline: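 Nuclear size is measured by fluorescence high-content imaging of Hoechst-labelled HepG2 nuclei after 24 hr of treatment (0.39–200 uM, 0.5% DMSO). Cells are fixed in 3.7% formaldehyde before staining, and DMSO serves as the baseline for bidirectional curve fitting.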
# [3] = APR_HepG2_CellLoss_24hr: Apredica 24-hour HepG2 Assay for Cell Loss (AID 2282908); details: high-content imaging;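 for AC50: fit in both directions so a hit may be cell loss or gain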
# Outline: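 Nuclear count serves as the viability measure: treated cells are fixed, permeabilized and labelled with Hoechst 33342, and six images per well are analysed to identify valid nuclei. Doses span 0.39–200 uM, and activity in either direction is scored against DMSO.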
# [4] = APR_HepG2_MitoticArrest_24hr: Apredica 24-hour HepG2 Assay for Mitotic Arrest (AID 2282910); details: high-content imaging, actives raise or lower the signal
# Outline: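 High-content imaging of fixed HepG2 cells labeled with Hoechst 33342 and anti-phospho-histone H3, after 24 h treatment. Ten concentrations 0.39 to 200 uM in duplicate, final DMSO 0.5%; changes fitted both directions relative to DMSO.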
# [5] = APR_HepG2_MitoMembPot_24hr: Apredica 24-hour HepG2 Assay for Mitochondrial Membrane Potential (AID 2282911); details: imaging, actives raise or lower the signal
# Outline: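 Mitochondrial membrane potential imaged via MitoTracker Red CMXRos (250 nM, 30 min pre-fixation) in fixed HepG2 cells with Hoechst nuclear identification. Ten concentrations 0.39–200 uM, 24 h treatment, 0.5% DMSO; CCCP as positive control.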
# [6] = APR_HepG2_MitoMass_24hr: Apredica 24-hour HepG2 Assay for Mitochondrial Mass (AID 2282912); details: high-content imaging, actives raise or lower the signal
# Outline: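 After 24 hr of treatment at 0.39 to 200 uM, HepG2 cells take up 250 nM MitoTracker Red CMXRos for 30 min and are then fixed with 3.7% formaldehyde. Per-well images are quantified, and any change in either direction is scored against solvent.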
# [7] = APR_HepG2_CellCycleArrest_72hr: Apredica 72-hour HepG2 Assay for Cell Cycle Arrest (AID 2282914); details: high-content imaging, actives raise or lower the signal
# Outline: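 Read-out: nuclear DNA content from Hoechst 33342 high-content imaging (20x, six fields/well) after 3.7% formaldehyde fixation, fitted bidirectionally against DMSO. Treatment was 72 h in HepG2, ten concentrations 0.39–200 uM, duplicate, 0.5% DMSO.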
# [8] = APR_HepG2_CellLoss_72hr: Apredica 72-hour HepG2 Assay for Cell Loss (AID 2282915); details: high-content imaging
# Outline: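 Cell number comes from Hoechst 33342-labelled nuclei, imaged at 20x after 3.7% formaldehyde fixation. Dosing was 0.39–200 uM, ten concentrations in duplicate, 0.5% DMSO final, for 72 h. Bidirectional fit relative to DMSO baseline.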
# [9] = APR_HepG2_MitoMembPot_72hr: Apredica 72-hour HepG2 Assay for Mitochondrial Membrane Potential (AID 2282917); details: imaging, actives raise or lower the signal
# Outline: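 Membrane potential read by MitoTracker Red CMXRos (250 nM, 30 min, pre-fixation) fluorescence imaging of HepG2 after 72 hr exposure. Ten concentrations, 0.39–200 uM, duplicate wells, 0.5% DMSO; fitted in both directions against DMSO baseline.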
# [10] = APR_HepG2_p53Act_24hr: Apredica 24-hour HepG2 Assay for p53 Activation (AID 2282913); details: high-content imaging, actives raise or lower the signal;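 note: p53 protein immunofluorescence averaged per cell in HepG2 with Hoechst nuclei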
# Outline: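 Fluorescence imaging of formaldehyde-fixed HepG2 cells labelled for p53 and with Hoechst, 24 h after dosing (0.39–200 uM, duplicate wells, 0.5% v/v DMSO). Signal fitted in both directions relative to DMSO.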
Structure (SMILES),outcome [1],outcome [2],outcome [3],outcome [4],outcome [5],outcome [6],outcome [7],outcome [8],outcome [9],outcome [10],AC50 [5],AC50 [1],AC50 [3],AC50 [7],AC50 [8],AC50 [6],AC50 [4]
Clc1cccc(Cl)c1,inactive,inactive,inactive,inactive,inactive,inactive,inactive,inactive,inactive,–,–,–,–,–,–,–,–
N#Cc1cccnc1,inactive,inactive,inactive,inactive,inactive,inactive,inactive,inactive,inactive,–,–,–,–,–,–,–,–
CC(C)(C)c1ccccc1O,inactive,inactive,inactive,inactive,inactive,inactive,inactive,inactive,inactive,–,–,–,–,–,–,–,–
Cc1cc(C)cc(C)c1,inactive,inactive,inactive,inactive,inactive,inactive,inactive,inactive,inactive,–,–,–,–,–,–,–,–
Oc1c(Cl)cc(Cl)cc1Cl,–,–,inactive,inactive,inactive,inactive,–,inactive,inactive,inactive,–,–,–,–,–,–,–
CCCCCCCCCCCCc1cccc(S(=O)(=O)O)c1,inactive,inactive,inactive,inactive,inactive,inactive,inactive,inactive,inactive,–,–,–,–,–,–,–,–
COc1ccccc1N,inactive,inactive,inactive,inactive,–,inactive,inactive,inactive,–,–,29.3 µM (active),–,–,–,–,–,–
OCCN(CCO)CCO,inactive,inactive,inactive,inactive,inactive,inactive,inactive,inactive,inactive,–,–,–,–,–,–,–,–
CN(C)C(=S)S,–,inactive,–,inactive,inactive,inactive,–,–,inactive,–,–,19.8 µM (active),0.183 µM (active),0.0391 µM (active),0.238 µM (active),–,–
O=C(O)C1(c2ccc3c(c2)OC[C@H](Cc2ccc(-c4ccccc4)cc2)[C@H]3O)CCCC1,inactive,inactive,inactive,inactive,–,–,–,–,inactive,–,105 µM (active),–,–,118 µM (active),86.9 µM (active),112 µM (active),–
O=C(N[C@H]1CN2CCC1CC2)c1ccc2c(c1)OCCO2,inactive,inactive,inactive,inactive,inactive,inactive,inactive,inactive,inactive,–,–,–,–,–,–,–,–
CC(C)O.CC(C)O.OCCN(CCO)CCO.OCCN(CCO)CCO.[Ti],inactive,inactive,inactive,inactive,inactive,inactive,inactive,inactive,inactive,–,–,–,–,–,–,–,–
Clc1cccc(Cl)c1Cl,inactive,inactive,inactive,inactive,inactive,inactive,inactive,inactive,inactive,–,–,–,–,–,–,–,–
Oc1cc(Cl)c(Cl)cc1Cl,–,inactive,–,–,inactive,–,inactive,–,inactive,–,–,35.7 µM (active),27.7 µM (active),–,44.6 µM (active),46.7 µM (active),38.6 µM (active)
